Assay [1] is described as follows: BSK_4H_Eotaxin3: BioMAP Diversity Plus: 4H Assay for Eotaxin 3 Biomarker Activity (AID 2283000).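 For outcome: CCL26 protein level quantified by ELISA in parallel with SRB cytotoxicity check.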 To be noted: primary human endothelial cells (HUVEC); actives raise or lower the signal. In outline:
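ELISA quantitation of CCL26 (Eotaxin-3) protein from chemically dosed human vascular endothelial cells at 24 h; increases and decreases both scored relative to DMSO-treated baseline.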

Assay [2] deals with human Peroxisome Proliferator-activated Receptor alpha (PPARa), PPARA (gene 5465) (UniProt Q07869). Briefly: ATG_PPARa_TRANS: Attagene TRANS-FACTORIAL HepG2 Assay for human Peroxisome Proliferator-activated Receptor alpha (PPARa) (AID 2283001; active = hit-call score of the fitted dose curve at least 0.9, where 1 is the maximum;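 for AC50: potency for gain of reporter signal over DMSO so agonist or activator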). The method, boiled down:
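HepG2 cells transiently transfected with multiplexed GAL4-UAS reporter units and chimeric NR-Gal4 constructs were dosed for 24 h. Reporter mRNA was measured by RT-PCR with fluorescent labelling and capillary electrophoresis; gain of signal fitted against DMSO.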

Read-out in assay [3]: Intercellular Adhesion Molecule 1 (ICAM1), ICAM1 (gene 3383)
Briefly: BSK_3C_ICAM1: BioMAP Diversity Plus: 3C Assay for Intercellular Adhesion Molecule 1 (ICAM1) Biomarker Activity (AID 2283003). To be noted: primary human endothelial cells (HUVEC); actives raise or lower the signal. The method, boiled down: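 Human vascular endothelial primary cells, 3C conditions, 24 h treatment. ICAM-1 by ELISA.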

Assay [4] has as its target human Retinoic Acid Receptor beta (RARb), RARB (gene 5915) (UniProt P10826). Briefly: ATG_RARb_TRANS: Attagene TRANS-FACTORIAL HepG2 Assay for human Retinoic Acid Receptor beta (AID 2283004; active = hit-call score of the fitted dose curve at least 0.9, where 1 is the maximum). In outline:
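Fluorescent capillary-electrophoresis detection of GAL4-UAS reporter mRNA defines the endpoint, with induction over DMSO-treated wells scored as activity. Transiently transfected human hepatoma HepG2 cells expressing exogenous NR–Gal4 proteins are exposed to test chemicals for 24 h.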

Assay [5] has as its target Retinoic acid receptor alpha (Homo sapiens) (UniProt P10276). Briefly: ATG_RARa_TRANS: Attagene TRANS-FACTORIAL HepG2 Assay for human Retinoic Acid Receptor alpha (RARa) (AID 2283005; active = hit-call score of the fitted dose curve at least 0.9, where 1 is the maximum). In outline:
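HepG2 cells transiently transfected with multiple reporter units expressing chimeric RARα-GAL4 fusion, with GAL4-UAS-driven reporters. After 24 h compound exposure, reporter mRNA induction quantified by RT-PCR and capillary electrophoresis with fluorescent labeling; gain-of-signal fitted relative to DMSO control.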

Assay [6] is described as follows: BSK_3C_Proliferation: Cell Proliferation Assessment in the BioMAP Diversity Plus: 3C Assay (AID 2283006).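 For AC50: potency may reflect either rise or fall in cell number versus DMSO.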 The following applies: primary human endothelial cells (HUVEC). In outline: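 Proliferation of human vascular endothelial primary cells after 48 h dosing, quantified as SRB-stained protein at 560 nm relative to DMSO.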
The target of assay [7] is Peroxisome proliferator-activated receptor gamma (Homo sapiens) (UniProt P37231). Briefly: ATG_PPARg_TRANS: Attagene TRANS-FACTORIAL HepG2 Assay for human Peroxisome Proliferator-activated Receptor-gamma (PPARg) (AID 2283007; active = hit-call score of the fitted dose curve at least 0.9, where 1 is the maximum). In outline:
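Liver-derived HepG2 cells expressing an exogenous NR-Gal4 chimera alongside GAL4-UAS reporter genes; 24 h exposure. Fluorescence of reporter RT-PCR products, separated by capillary electrophoresis, gives mRNA induction relative to DMSO.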

The target of assay [8] is human Retinoic Acid Receptor gamma (RARg), RARG (gene 5916) (UniProt P13631). Briefly: ATG_RARg_TRANS: Attagene TRANS-FACTORIAL HepG2 Assay for human Retinoic Acid Receptor gamma (RARg) (AID 2283009; active = hit-call score of the fitted dose curve at least 0.9, where 1 is the maximum). In outline:
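HepG2, RARg-GAL4 TRANS system, 24 h exposure; reporter mRNA by RT-PCR + CE fluorescence; increase over DMSO.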

The target in assay [9] is Nuclear receptor subfamily 1 group I member 2 (Homo sapiens) (UniProt O75469). Briefly: ATG_PXR_TRANS: Attagene TRANS-FACTORIAL HepG2 Assay for human Pregnane X Receptor (PXR) (AID 2283008; active = hit-call score of the fitted dose curve at least 0.9, where 1 is the maximum). The method, boiled down: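 Fluorescence intensity of FAM-labelled, HpaI-digested reporter amplicons, separated by capillary electrophoresis, quantifies induction. HepG2 cells with PXR-Gal4 trans-reporter system were exposed 24 h; DMSO defines baseline.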
Sequence of Nuclear receptor subfamily 1 group I member 2 (Homo sapiens) (O75469 whole entry, looked up, the tested form may be a part): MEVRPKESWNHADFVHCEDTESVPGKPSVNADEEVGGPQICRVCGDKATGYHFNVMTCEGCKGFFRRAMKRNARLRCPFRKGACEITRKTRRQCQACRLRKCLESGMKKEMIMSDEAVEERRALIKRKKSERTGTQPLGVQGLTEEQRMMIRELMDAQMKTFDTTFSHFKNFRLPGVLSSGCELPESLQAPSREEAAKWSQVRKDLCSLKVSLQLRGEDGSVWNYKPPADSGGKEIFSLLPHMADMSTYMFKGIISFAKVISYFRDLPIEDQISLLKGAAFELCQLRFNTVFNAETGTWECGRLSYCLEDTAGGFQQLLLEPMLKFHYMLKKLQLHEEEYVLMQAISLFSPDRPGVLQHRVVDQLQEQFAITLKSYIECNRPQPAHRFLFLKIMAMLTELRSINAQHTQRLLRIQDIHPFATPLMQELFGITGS

The target in assay [10] is human Peroxisome Proliferator-activated Receptor delta (PPARd), PPARD (gene 5467) (UniProt Q03181). Briefly: ATG_PPARd_TRANS: Attagene TRANS-FACTORIAL HepG2 Assay for human Peroxisome Proliferator-activated Receptor delta (PPARd) (AID 2283002; active = hit-call score of the fitted dose curve at least 0.9, where 1 is the maximum). The method, boiled down:
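Measured quantity: GAL4-UAS reporter transcript induction in HepG2 after 24 h chemical dosing, with NR-Gal4 chimeras supplied by transient transfection. Detection by RT-PCR and capillary electrophoresis; upward fit against DMSO.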

Several values for one entry are separate records, joined by “and”; a condition that tells them apart may be missing. Equal values may be shown once. Records with an inconclusive call do not appear. A structure can be active in one record and inactive in another. Activity calls are given as the source filed them. Rule for the calls, unless noted: active = hit-call score of the fitted dose curve at least 0.9, where 1 is the maximum; inactive = score below 0.9.

Experimental findings from PubChem BioAssay (EPA / NIEHS) are described below.

As a reminder, the AC50 is the midpoint of the concentration-response curve, whichever way the signal moves.

Sequence of Peroxisome proliferator-activated receptor gamma (Homo sapiens) (P37231 whole entry, looked up, the tested form may be a part): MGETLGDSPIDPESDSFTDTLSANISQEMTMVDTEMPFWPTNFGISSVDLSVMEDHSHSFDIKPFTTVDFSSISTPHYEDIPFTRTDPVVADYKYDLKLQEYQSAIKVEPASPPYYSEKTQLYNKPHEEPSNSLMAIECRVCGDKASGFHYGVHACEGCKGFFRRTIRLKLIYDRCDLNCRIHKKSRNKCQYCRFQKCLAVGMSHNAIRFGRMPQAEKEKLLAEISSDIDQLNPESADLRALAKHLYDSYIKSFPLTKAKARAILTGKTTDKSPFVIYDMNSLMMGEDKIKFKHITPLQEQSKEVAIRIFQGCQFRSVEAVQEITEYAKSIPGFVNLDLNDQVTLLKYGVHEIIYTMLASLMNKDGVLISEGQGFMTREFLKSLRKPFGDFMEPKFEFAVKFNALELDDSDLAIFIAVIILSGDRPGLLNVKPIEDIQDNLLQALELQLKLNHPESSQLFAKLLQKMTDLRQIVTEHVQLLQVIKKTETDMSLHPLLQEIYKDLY
Sequence of human Retinoic Acid Receptor beta (RARb), RARB (gene 5915) (P10826 whole entry, looked up, the tested form may be a part): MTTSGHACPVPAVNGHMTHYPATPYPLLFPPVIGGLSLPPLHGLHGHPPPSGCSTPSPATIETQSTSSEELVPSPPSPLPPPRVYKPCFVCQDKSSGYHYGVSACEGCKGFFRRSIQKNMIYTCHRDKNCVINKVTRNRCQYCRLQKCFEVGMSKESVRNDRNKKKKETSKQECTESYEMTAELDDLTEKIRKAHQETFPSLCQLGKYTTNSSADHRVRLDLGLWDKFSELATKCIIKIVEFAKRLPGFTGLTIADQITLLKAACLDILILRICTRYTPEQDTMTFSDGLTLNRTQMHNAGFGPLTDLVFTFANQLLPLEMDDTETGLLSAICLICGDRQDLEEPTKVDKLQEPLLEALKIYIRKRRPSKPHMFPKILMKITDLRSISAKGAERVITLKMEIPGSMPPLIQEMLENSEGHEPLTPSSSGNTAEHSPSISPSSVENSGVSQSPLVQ
Sequence of human Peroxisome Proliferator-activated Receptor alpha (PPARa), PPARA (gene 5465) (Q07869 whole entry, looked up, the tested form may be a part): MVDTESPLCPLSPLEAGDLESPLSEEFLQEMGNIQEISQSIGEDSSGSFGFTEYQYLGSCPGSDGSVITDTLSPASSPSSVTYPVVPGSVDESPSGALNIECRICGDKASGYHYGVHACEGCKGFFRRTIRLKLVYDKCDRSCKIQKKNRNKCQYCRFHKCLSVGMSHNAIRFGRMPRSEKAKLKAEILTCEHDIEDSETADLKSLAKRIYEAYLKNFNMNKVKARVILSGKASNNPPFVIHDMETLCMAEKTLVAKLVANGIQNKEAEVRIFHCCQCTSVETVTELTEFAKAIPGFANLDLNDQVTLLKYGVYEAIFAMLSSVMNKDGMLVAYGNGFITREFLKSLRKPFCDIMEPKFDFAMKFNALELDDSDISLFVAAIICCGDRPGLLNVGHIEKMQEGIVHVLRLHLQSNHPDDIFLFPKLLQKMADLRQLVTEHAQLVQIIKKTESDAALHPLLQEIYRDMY
Sequence of Retinoic acid receptor alpha (Homo sapiens) (P10276 whole entry, looked up, the tested form may be a part): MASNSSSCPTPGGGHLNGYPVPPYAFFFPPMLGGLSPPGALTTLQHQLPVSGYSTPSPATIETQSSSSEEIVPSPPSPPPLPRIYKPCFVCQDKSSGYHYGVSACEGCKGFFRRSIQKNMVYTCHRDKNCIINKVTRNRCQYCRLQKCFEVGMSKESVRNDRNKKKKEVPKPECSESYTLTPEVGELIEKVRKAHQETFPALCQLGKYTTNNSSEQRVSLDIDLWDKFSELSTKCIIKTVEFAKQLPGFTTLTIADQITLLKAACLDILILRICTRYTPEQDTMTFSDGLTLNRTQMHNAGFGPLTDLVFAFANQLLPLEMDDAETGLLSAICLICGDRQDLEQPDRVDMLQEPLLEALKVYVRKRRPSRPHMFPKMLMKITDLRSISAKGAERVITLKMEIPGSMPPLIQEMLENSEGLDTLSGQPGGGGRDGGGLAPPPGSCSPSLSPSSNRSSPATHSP
Sequence of human Retinoic Acid Receptor gamma (RARg), RARG (gene 5916) (P13631 whole entry, looked up, the tested form may be a part): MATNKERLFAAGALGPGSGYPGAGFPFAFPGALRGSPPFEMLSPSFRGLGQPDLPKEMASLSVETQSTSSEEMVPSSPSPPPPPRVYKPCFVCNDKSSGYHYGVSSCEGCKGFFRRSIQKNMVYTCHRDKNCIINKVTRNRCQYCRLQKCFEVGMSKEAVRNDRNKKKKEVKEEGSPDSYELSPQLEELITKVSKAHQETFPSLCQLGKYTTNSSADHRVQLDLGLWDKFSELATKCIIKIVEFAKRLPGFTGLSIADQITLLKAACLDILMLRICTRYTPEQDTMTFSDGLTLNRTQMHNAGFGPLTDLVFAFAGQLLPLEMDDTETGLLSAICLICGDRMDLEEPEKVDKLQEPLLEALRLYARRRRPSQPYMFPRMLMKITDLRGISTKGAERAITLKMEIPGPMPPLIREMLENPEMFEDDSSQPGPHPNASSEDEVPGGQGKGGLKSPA
Sequence of human Peroxisome Proliferator-activated Receptor delta (PPARd), PPARD (gene 5467) (Q03181 whole entry, looked up, the tested form may be a part): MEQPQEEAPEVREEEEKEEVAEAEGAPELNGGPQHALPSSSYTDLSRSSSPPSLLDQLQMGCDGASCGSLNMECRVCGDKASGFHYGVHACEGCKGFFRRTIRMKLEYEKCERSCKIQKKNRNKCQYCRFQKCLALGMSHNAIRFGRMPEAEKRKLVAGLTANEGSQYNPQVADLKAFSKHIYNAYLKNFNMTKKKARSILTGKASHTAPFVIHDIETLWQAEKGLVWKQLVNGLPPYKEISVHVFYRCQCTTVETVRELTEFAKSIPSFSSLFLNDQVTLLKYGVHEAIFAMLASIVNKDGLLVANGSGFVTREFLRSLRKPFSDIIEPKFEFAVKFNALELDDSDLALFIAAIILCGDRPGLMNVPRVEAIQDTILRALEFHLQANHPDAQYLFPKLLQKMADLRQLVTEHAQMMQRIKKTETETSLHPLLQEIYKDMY

For the compound `O=C(O)C(F)(F)C(F)(F)OC(F)(F)F`, the result in [1], in assay [2], in [3], in assay [4], in [5] and in assay [6] was inactive. For the same compound, the compound was classed as inactive in assay [7] and in [8].

As for `O=C(O)C(F)(F)C(F)(F)C(F)F`, the result in [1], in assay [2], in [3], in assay [4], in [5] and in assay [6] was inactive. Besides, the compound was called inactive in assay [7] and in [9].

In the case of `CCCCCCOC(=O)c1ccccc1O`, the AC50 is 37.6 µM (active) and 43.5 µM (active) in [1]; 38.6 µM (active) and 47 µM (active) in assay [3]; 35.3 µM (active) and 40.9 µM (active) in assay [6]. Moreover, the compound was called inactive in assay [2], in assay [10] and in [9].

On to `OCCCC(F)(F)C(F)(F)C(F)(F)C(F)(F)C(F)(F)C(F)(F)C(F)(F)F`, for which the AC50 is 45.2 µM (active) and 43.2 µM (active) in assay [1]; 45.1 µM (active) and 52.9 µM (active) in [3]; 10.3 µM (active) and 10.4 µM (active) in [6]. The compound was called inactive in assay [2], in [10] and in assay [8].

Turning to `CCCCNc1ccccc1`, the outcome in [1], in assay [10], in [3] and in assay [6] was inactive.

As for `CCCCC(CC)COP(=O)(O)OCC(CC)CCCC` (centres undefined), the outcome in assay [1] and in assay [3] was inactive. In addition, the concentration at half-maximal activity (AC50) in assay [2] was 16.5 µM (active); in assay [6] it was 36 µM (active); in assay [7], 7.51 µM (active); in assay [9] it was 15.4 µM (active).

Turning to `OCC(F)(F)C(F)(F)C(F)(F)C(F)(F)C(F)(F)C(F)(F)F`, the result in [1], in [2], in assay [3], in assay [5] and in assay [9] was inactive. Further, the AC50 is 46.4 µM (active) in [3]; 52.3 µM (active) and 30 µM (active) in assay [6].

`C=C(C)C(=O)OCCC(F)(F)C(F)(F)C(F)(F)C(F)(F)C(F)(C(F)(F)F)C(F)(F)F`: the outcome in assay [1], in assay [10], in assay [3], in assay [5], in [6] and in assay [9] was inactive.

Take `CO[Si](OC)(c1ccccc1)c1ccccc1`: the outcome in [1], in assay [2], in assay [3], in assay [4], in assay [5] and in [8] was inactive. Besides, the concentration at half-maximal activity (AC50) in [6] was 37 µM (active).

For `O=S(=O)(OCC(F)F)C(F)(F)F`, the result in assay [1], in assay [2], in assay [10], in assay [3] and in [6] was inactive.

As to `C#C[C@]1(O)CC[C@H]2[C@@H]3CCc4cc(OC)ccc4[C@H]3CC[C@@]21C`, the AC50 is 2.22 µM (active) in [1], 31.1 µM (active) in assay [6] and 4.66 µM (active) in assay [9]. Also, the call in assay [2], in assay [3], in assay [4], in assay [7] and in assay [8] was inactive.

As to `FC(F)(F)C(F)(F)C(F)(F)C(F)(F)C(F)(F)C(F)(F)C(F)(F)C(F)(F)CCS`, the result in [1], in assay [2], in assay [3] and in [6] was inactive.

In the case of `CCCCOCCOCCOC(=O)CCCCC(=O)OCCOCCOCCCC`, the result in assay [1], in assay [10], in assay [3], in assay [5], in assay [6] and in assay [7] was inactive. For the same compound, in assay [8], the compound was classed as inactive. Besides, the AC50 in assay [2] is 37.7 µM (active).

Take `O=C(O)C(F)(F)C(F)(F)C(F)(F)F`: the outcome in assay [1], in assay [2], in [10], in assay [3], in assay [6] and in assay [7] was inactive. Moreover, in [9], the compound was classed as inactive.

Regarding `O=C(O)C(F)(OC(F)(F)C(F)(OC(F)(F)C(F)(F)C(F)(F)F)C(F)(F)F)C(F)(F)F` (centres undefined), the result in assay [1], in [2], in assay [10], in assay [3], in assay [4] and in assay [5] was inactive. Moreover, the outcome in assay [6], in assay [9] and in assay [8] was inactive. Also, the concentration at half-maximal activity (AC50) in assay [2] was 108 µM (active).

Consider `C=CC(F)(F)C(F)(F)C(F)(F)C(F)(F)C(F)(F)C(F)(F)C(F)(F)C(F)(F)C=C`, for which the outcome in assay [1], in assay [10], in assay [3], in [4], in assay [6] and in [7] was inactive. In addition, the result in assay [8] was inactive.

On to `FC(F)(F)C(F)(F)C(F)(F)C(F)(F)C(F)(F)CCI`, for which the result in [1], in [10], in assay [3], in [4], in assay [6] and in assay [8] was inactive. The AC50 is 30 µM (active) in assay [6] and 73 µM (active) in assay [7].

Consider `C=CC(=O)OCC(F)(F)C(F)(F)C(F)(F)C(F)(F)COC(=O)C=C`, for which the AC50 in assay [1] is 20 µM (active) and 18 µM (active); in assay [3] it was 47.1 µM (active) and 48.3 µM (active); in [6] it was 9.61 µM (active) and 8.46 µM (active); in assay [7], 37.8 µM (active). The result in assay [2], in [10] and in assay [4] was inactive.

Turning to `CCCCCCCCC(F)(F)C(F)(F)C(F)(F)C(F)(F)C(F)(F)C(F)(F)F`, the result in [1], in assay [2], in assay [10], in assay [3], in assay [4] and in [5] was inactive. Also, the outcome in assay [6], in [7] and in assay [8] was inactive.

As for `CCCCCCC(C)OC(=O)CCCCC(=O)OC(C)CCCCCC` (centres undefined), the result in assay [1], in assay [2], in [10], in [3], in assay [6] and in assay [7] was inactive. Further, in assay [9], the compound was called inactive.

`OCC(F)(F)C(F)(F)C(F)(F)F`: the result in assay [1], in [2], in assay [10], in assay [3], in [4] and in assay [5] was inactive. The result in [6], in assay [7], in [9] and in [8] was inactive.

`O=C(O)C=C(C(F)(F)F)C(F)(F)F`: the outcome in assay [1], in assay [2], in [10], in assay [3], in [6] and in [7] was inactive. Also, the compound was classed as inactive in assay [8]. Besides, the concentration at half-maximal activity (AC50) in assay [6] is 27 µM (active).

In the case of `O=S(=O)(OCCOC(F)(F)F)C(F)(F)F`, the outcome in assay [1], in [2], in assay [10], in assay [3], in assay [4] and in assay [6] was inactive. The compound was called inactive in assay [7] and in assay [8].

Take `CCc1ccc(C(c2ccc(CC)cc2)C(Cl)Cl)cc1`: the AC50 in [1] was 14.1 µM (active); in assay [6] it was 13.1 µM (active). Moreover, the result in assay [10], in [3] and in [7] was inactive.

Consider `CC(C)(C)C(=O)CC(=O)C(F)(F)C(F)(F)C(F)(F)F`, for which the result in assay [1], in assay [2], in assay [10], in [3], in [4] and in assay [5] was inactive. Further, the outcome in assay [7] and in [8] was inactive. The AC50 in assay [6] was 43.3 µM (active) and 44.3 µM (active).

Regarding `FC(F)(F)C(F)(F)C(F)(F)N(C(F)(F)C(F)(F)C(F)(F)F)C(F)(F)C(F)(F)C(F)(F)F`, the result in assay [1], in [10], in [3], in [4], in assay [5] and in [6] was inactive. The compound was classed as inactive in assay [8].

With `FC(F)(F)C(F)(F)C(F)(F)C(F)(F)C(F)(F)C(F)(F)C(F)(F)Br`, the result in assay [1], in assay [2], in [10], in [3], in [5] and in assay [6] was inactive. Moreover, the call in [7], in assay [9] and in assay [8] was inactive.
